Reference: PubChem BioAssay
Calls of active or inactive are those of the source.

What was measured:
[1] = E. coli DRC41 culture turbidity changes, primary screen, E. coli filamentation inducer project, strain DRC41, OD650, 48 h (AID 1152);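 note: E. coli MC1000 strain DRC41 lacking acrAB efflux pump and sulA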; settings: E. coli DRC41 (acrAB sulA), higher = more signal, called active from +8 up or from −8 down
[2] = small-molecule binders of probe aLefty1, primary screen, biochemical, small-molecule microarray, 635/667 nm fluorescence (AID 1153); settings: higher = more signal;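 note: score merges spot fluorescence with signal-to-noise ratio from the scanned slide images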
[3] = PSAC antagonists in infected red cells, primary screen, cell-based, P. falciparum Indochina, OD700, 1 h (AID 1154); settings: P. falciparum Indochina infected RBC osmotic lysis, higher = more signal, called active from +8 up or from −8 down
[4] = PSAC antagonists in infected red cells, primary screen, cell-based, P. falciparum Indochina, OD700, 2 h (AID 1155);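 note: lysis reports solute entry through the parasite surface anion channel PSAC; channel blockers reduce lysis of infected cells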; settings: P. falciparum Indochina infected erythrocytes, osmotic lysis OD700; higher = more signal, called active from +8 up or from −8 down
[5] = osmotic lysis modulators in infected erythrocytes, primary screen, PSAC antagonist project, cell-based, P. falciparum Indochina, OD700, 3 h (AID 1156); settings: higher = more signal, called active from +8 up or from −8 down
[6] = PSAC antagonists in infected red cells, primary screen, cell-based, P. falciparum Indochina, OD700, 18 h (AID 1157); settings: P. falciparum Indochina infected erythrocytes, osmotic lysis OD700, 18 h; higher = more signal, called active from +8 up or from −8 down
[7] = modulators of S6 phosphorylation in cells, primary screen, cell-based, A549, cytoblot, luminescence, serum-stimulated (AID 1158); settings: A549 phospho-S6 cytoblot, 5 h, higher = more signal;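 note: serum-stimulated A549 lung adenocarcinoma cells; signal is phosphorylated S6 detected by cytoblot immunostaining with HRP secondary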
[8] = biological target: NADPH oxidase 2 (Homo sapiens) (UniProt P04839); experiment: NOX2-dependent H2O2 signal modulators, primary screen, NOX inhibitor project, cell-based, HEK293-NOX2, PMA-stimulated, Amplex Red fluorescence (AID 1159); settings: 45 min, higher = more signal, called active from +8 up or from −8 down; note: test concentration not given here
[9] = biological target: NADPH oxidase 4 (Homo sapiens) (UniProt Q9NPH5); experiment: NOX4-dependent H2O2 signal modulators, primary screen, NOX inhibitor project, cell-based, HEK293-NOX4, tetracycline-induced, Amplex Red fluorescence (AID 1160); settings: 45 min, higher = more signal, called active from +8 up or from −8 down
[10] = biological target: NADPH oxidase 5 (Homo sapiens) (UniProt Q96PH1); experiment: NOX5-dependent H2O2 signal modulators, primary screen, NOX inhibitor project, cell-based, HEK293-NOX5, Amplex Red fluorescence (AID 1161); settings: HEK293-NOX5, ionomycin, 45 min, higher = more signal
[11] = A549 cell viability effects, profiling panel, calcein-AM fluorescence, 48 h, basal (AID 1162); settings: higher = more signal; note: test concentration not given here
[12] = adipocyte viability effects, profiling panel, cell-based, 3T3-L1 adipocytes, calcein-AM fluorescence, 48 h, basal (AID 1163); settings: 3T3-L1 adipocytes viability, higher = more signal; note: test concentration not given here
[13] = HepG2 cell viability effects, profiling panel, calcein-AM fluorescence, 48 h, basal (AID 1164); settings: higher = more signal; note: test concentration not given here
[14] = MM1S cell viability effects, profiling panel, calcein-AM fluorescence, 48 h, basal (AID 1165); settings: higher = more signal;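 note: viability of MM1S multiple myeloma cells under basal unstimulated conditions; test concentration not given here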
[15] = basal RPMI8226 viability, no added stimulus, profiling panel, cell-based, calcein-AM fluorescence, 48 h, PK04 Diversity Set (AID 1166); settings: RPMI8226 myeloma viability, higher = more signal;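 note: cells grown under basal conditions without added stimulus; test concentration not given here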
[16] = basal HepG2 mitochondrial membrane potential changes, profiling panel, cell-based, JC-1 fluorescence, 24 h, 100 nL compound (AID 1167); settings: higher = more signal; note: test concentration not given here
[17] = basal 3T3-L1 adipocyte mitochondrial potential changes, profiling panel, cell-based, JC-1 fluorescence, 3T3-L1 adipocytes, 24 h, 100 nL compound (AID 1168); settings: JC-1 mitochondrial fluorescence, higher = more signal, called active from +8 up or from −8 down; note: test concentration not given here
[18] = basal RPMI8226 mitochondrial membrane potential changes, profiling panel, cell-based, JC-1 fluorescence, 24 h, 100 nL compound (AID 1169); settings: RPMI8226 myeloma, JC-1 mitochondrial potential fluorescence, higher = more signal; note: test concentration not given here
[19] = basal MM1S mitochondrial membrane potential changes, profiling panel, cell-based, JC-1 fluorescence, 24 h, 100 nL compound (AID 1170); settings: higher = more signal; note: test concentration not given here
[20] = A549 lung cancer cell viability effects, profiling panel, resazurin fluorescence, 24 h, PK04 Diversity Set (AID 1171); settings: higher = more signal, called active from +8 up or from −8 down; note: test concentration not given here

Sequence of NADPH oxidase 2 (Homo sapiens) (P04839 whole entry, looked up): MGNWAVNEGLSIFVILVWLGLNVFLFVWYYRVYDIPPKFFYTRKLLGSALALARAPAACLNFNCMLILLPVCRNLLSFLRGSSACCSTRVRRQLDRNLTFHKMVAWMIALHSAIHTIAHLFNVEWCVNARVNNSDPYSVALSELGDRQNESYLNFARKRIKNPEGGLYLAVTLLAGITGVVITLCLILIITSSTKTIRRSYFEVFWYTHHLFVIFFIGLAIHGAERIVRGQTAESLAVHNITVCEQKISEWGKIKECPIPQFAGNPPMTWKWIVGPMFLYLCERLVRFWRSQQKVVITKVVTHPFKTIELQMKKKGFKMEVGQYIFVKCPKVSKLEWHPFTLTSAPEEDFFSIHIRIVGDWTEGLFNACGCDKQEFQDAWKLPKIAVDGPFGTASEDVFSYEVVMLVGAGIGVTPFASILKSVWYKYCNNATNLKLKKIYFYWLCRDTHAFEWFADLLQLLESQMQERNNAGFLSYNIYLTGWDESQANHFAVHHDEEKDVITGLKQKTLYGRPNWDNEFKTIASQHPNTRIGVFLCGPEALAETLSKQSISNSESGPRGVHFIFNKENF
Sequence of NADPH oxidase 5 (Homo sapiens) (Q96PH1 whole entry, looked up): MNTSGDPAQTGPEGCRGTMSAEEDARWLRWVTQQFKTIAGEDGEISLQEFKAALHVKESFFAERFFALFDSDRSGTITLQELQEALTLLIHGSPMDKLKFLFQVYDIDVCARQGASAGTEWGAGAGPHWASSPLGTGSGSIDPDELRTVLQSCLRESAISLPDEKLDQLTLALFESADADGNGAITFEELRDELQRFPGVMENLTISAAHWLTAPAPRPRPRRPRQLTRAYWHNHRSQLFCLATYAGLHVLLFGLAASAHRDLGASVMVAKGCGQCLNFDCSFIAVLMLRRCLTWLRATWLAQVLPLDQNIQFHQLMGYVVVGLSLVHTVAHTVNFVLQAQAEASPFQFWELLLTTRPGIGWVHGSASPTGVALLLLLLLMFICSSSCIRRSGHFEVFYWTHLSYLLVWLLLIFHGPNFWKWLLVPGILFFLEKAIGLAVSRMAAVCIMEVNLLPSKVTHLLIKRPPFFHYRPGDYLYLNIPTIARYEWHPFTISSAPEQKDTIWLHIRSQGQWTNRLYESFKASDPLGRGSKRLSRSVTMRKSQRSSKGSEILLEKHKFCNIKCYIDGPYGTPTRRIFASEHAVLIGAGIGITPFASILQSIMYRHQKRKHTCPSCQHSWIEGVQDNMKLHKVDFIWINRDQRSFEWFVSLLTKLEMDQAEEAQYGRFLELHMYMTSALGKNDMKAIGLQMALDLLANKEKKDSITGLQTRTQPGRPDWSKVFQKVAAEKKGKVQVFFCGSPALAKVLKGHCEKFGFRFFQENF
Sequence of NADPH oxidase 4 (Homo sapiens) (Q9NPH5 whole entry, looked up): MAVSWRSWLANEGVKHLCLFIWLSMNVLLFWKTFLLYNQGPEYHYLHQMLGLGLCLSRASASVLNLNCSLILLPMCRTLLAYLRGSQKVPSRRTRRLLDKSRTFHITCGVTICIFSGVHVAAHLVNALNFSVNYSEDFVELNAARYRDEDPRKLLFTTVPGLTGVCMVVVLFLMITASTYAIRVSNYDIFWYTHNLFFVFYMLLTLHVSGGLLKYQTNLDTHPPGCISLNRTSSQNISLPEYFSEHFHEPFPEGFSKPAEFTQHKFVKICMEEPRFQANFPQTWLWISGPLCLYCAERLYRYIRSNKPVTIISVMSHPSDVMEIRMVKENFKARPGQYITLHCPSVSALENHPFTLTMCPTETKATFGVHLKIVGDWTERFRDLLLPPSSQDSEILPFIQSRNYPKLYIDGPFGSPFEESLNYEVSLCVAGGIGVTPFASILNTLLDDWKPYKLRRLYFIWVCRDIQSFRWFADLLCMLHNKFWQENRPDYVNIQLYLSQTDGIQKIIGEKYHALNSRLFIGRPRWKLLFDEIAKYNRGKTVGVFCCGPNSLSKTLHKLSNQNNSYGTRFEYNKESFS

Row | SMILES | z-score [1] | composite z-score [2] | z-score [3] | z-score [4] | z-score [5] | z-score [6] | z-score [7] | z-score [8] | z-score [9] | z-score [10] | z-score [11] | z-score [12] | z-score [13] | z-score [14] | z-score [15] | z-score [16] | z-score [17] | z-score [18] | z-score [19] | z-score [20]
1 | COCCOC(=O)N1C(=O)[C@@]2(c3ccccc31)[C@H](c1ccc(O)cc1)N1[C@H](c3ccccc3)[C@H](c3ccccc3)OC(=O)[C@H]1[C@@H]2C(=O)Nc1nc2ccccc2s1 | 0.894 (inactive) | 0.541 | 1.31 (inactive) | 1.1 (inactive) | 0.109 (inactive) | 1.41 (inactive) | 0.172 | 1.41 (inactive) | 0.449 (inactive) | 1.41 | 0.982 | 0.267 | 0.818 | -1.49 | -2.22 | -3.87 | -1.17 (inactive) | -0.883 | -1.21 | 0.185 (inactive)
2 | CCCC[C@H]1OB(O)C[C@H]2C1=C(COC)Cn1c(=O)n(-c3ccccc3)c(=O)n12 | 0.929 (inactive) | -0.101 | 0.43 (inactive) | 0.0541 (inactive) | 0.11 (inactive) | 0.0357 (inactive) | 0.385 | 0.175 (inactive) | 0.317 (inactive) | 0.476 | 0.0913 | -0.21 | -0.136 | -1.16 | -0.657 | 0.0213 | -0.199 (inactive) | 0.454 | -0.73 | 0.921 (inactive)
3 | COc1ccc(C(O)C2C=CC3C(=O)N(Cc4ccccc4)C(=O)C3N2n2cnnc2)cc1OCc1ccccc1 (stereo not given) | 0.209 (inactive) | 0.142 | 1.3 (inactive) | 0.0118 (inactive) | 0.372 (inactive) | -1.82 (inactive) | 1.42 | -0.361 (inactive) | -0.079 (inactive) | 0.384 | 0.187 | 0.534 | -0.345 | 0.195 | -1.79 | -0.323 | -1.06 (inactive) | 0.593 | -0.882 | 0.18 (inactive)
4 | C=C(COC)/C(=C/C[C@@H](OC(=O)c1ccncc1)c1ccc(CO)o1)c1cc(C(=O)OC)ccc1OC | 0.855 (inactive) | 0.062 | 3.87 (inactive) | 0.453 (inactive) | 1.57 (inactive) | 0.308 (inactive) | 0.934 | -0.631 (inactive) | -0.124 (inactive) | -0.495 | 0.27 | -0.766 | 0.466 | -0.761 | -0.27 | 0.232 | -0.478 (inactive) | -0.277 | -1.28 | 0.386 (inactive)
5 | COc1ccc(-c2cc3c(c(-c4ccc(Oc5ccccc5)cc4)n2)[Si](C(C)C)(C(C)C)OC3)cn1 | -1.14 (inactive) | 0.0004 | 2.85 (inactive) | 1.54 (inactive) | 0.208 (inactive) | 0.85 (inactive) | -0.837 | 0.476 (inactive) | 0.412 (inactive) | 0.179 | -0.599 | -0.377 | 0.645 | -1.19 | -1.75 | -1.43 | -0.47 (inactive) | -0.845 | -0.973 | 1.07 (inactive)
6 | O=C(NCCN1CCOCC1)C1N=C(c2ccc(OCCCO)cc2)N(c2ccccc2)O1 (stereo not given) | 0.759 (inactive) | 0.0709 | 6.99 (inactive) | 0.287 (inactive) | -0.625 (inactive) | 0.399 (inactive) | -0.441 | 1.45 (inactive) | -0.0142 (inactive) | -0.429 | 0.264 | -0.126 | 0.291 | 0.66 | -0.425 | 0.0176 | 0.653 (inactive) | -1.28 | 1.27 | 0.712 (inactive)
7 | CN(C)C(=O)[C@]1(Cc2ccccc2N=[N+]=[N-])N=C(c2ccc(OCCCO)cc2)O[C@@H]1c1ccccc1N=[N+]=[N-] | 1.02 (inactive) | 0.431 | 30.7 (active) | 25.6 (active) | 1.15 (inactive) | 7.43 (inactive) | 2.53 | -1.59 (inactive) | 0.482 (inactive) | 0.199 | 0.03 | 0.899 | -0.468 | -3.3 | -3.67 | 1.53 | 1.41 (inactive) | -0.946 | -1.8 | -2.16 (inactive)
8 | CC1(C)[C@@H]2CC(C(O)C3C=CC4C(=O)N(Cc5ccccc5)C(=O)C4N3n3cnnc3)=C[C@H]1C2 (stereo not given in full) | -0.316 (inactive) | 0.0451 | 1.31 (inactive) | 1.24 (inactive) | 0.313 (inactive) | 0.927 (inactive) | -0.688 | -0.14 (inactive) | 0.741 (inactive) | 0.273 | -0.868 | -0.622 | 0.0607 | -0.0282 | 0.346 | -0.237 | 0.352 (inactive) | -0.124 | -0.649 | 1.18 (inactive)
9 | CCOC(=O)C[C@H]1[C@H](OC(=O)c2ccccc2-c2ccccc2)[C@@H](NC(=O)CC(C)C)c2cc(OCCCO)ccc2N1C(=O)Cc1ccc(OC)cc1 | -0.892 (inactive) | -0.0094 | 2.71 (inactive) | 0.317 (inactive) | 0.587 (inactive) | 0.207 (inactive) | 0.633 | -0.234 (inactive) | 1.21 (inactive) | -0.33 | 0.412 | 0.417 | 0.612 | -1.52 | -0.884 | 1.4 | 0.652 (inactive) | -0.0827 | 0.32 | 1.34 (inactive)
10 | CC(=O)NCCCC[C@@H]1NC(=O)[C@@H]2C[C@H](C(=O)NCCCCCNC(=O)CS)[C@H](c3cccc(OCCO)c3)N2C1=O | 1.52 (inactive) | 0.0536 | 1.33 (inactive) | -0.202 (inactive) | 0.344 (inactive) | -1.85 (inactive) | 0.697 | -1.05 (inactive) | 0.489 (inactive) | 0.0642 | 0.189 | 0.767 | -0.884 | 0.28 | 0.403 | -1.12 | -0.843 (inactive) | 0.436 | -0.892 | 0.131 (inactive)
11 | CCC(CC)C(O)C1C=CC2C(=O)NC(=O)C2N1Nc1ccc(Cl)cc1Cl (stereo not given) | -1.69 (inactive) | 0.348 | 1.55 (inactive) | 0.65 (inactive) | 0.0089 (inactive) | 1.24 (inactive) | -1.5 | -0.017 (inactive) | -4.41 (inactive) | -2.93 | -1.36 | -0.326 | -0.751 | -1.38 | -0.82 | -2.18 | -0.446 (inactive) | -0.661 | -0.246 | -0.929 (inactive)
12 | CN1C(=O)C2C=CC(C(O)c3ccccc3)N(N(c3ccccc3)c3ccccc3)C2C1=O (stereo not given) | -0.84 (inactive) | 0.267 | 0.581 (inactive) | 0.693 (inactive) | -0.284 (inactive) | 0.9 (inactive) | -0.809 | -1.19 (inactive) | -0.586 (inactive) | 0.121 | -0.948 | -0.669 | -0.373 | 0.0913 | -0.383 | -0.885 | -0.791 (inactive) | 0.538 | 0.102 | -0.166 (inactive)
13 | CNS(=O)(=O)c1ccc(C)cc1 | 2.78 (inactive) | -0.371 | -0.699 (inactive) | -1.07 (inactive) | -0.886 (inactive) | -2.23 (inactive) | 0.929 | 2.36 (inactive) | 0.878 (inactive) | 0.669 | 0.753 | 0.451 | 1.4 | 0.269 | 0.0427 | 0.384 | 1 (inactive) | -0.049 | 0.937 | -0.126 (inactive)
